# Data taken from PubChem BioAssay AID488840 (Broad Institute, 2010).
# The campaign covered roughly 1,400 compounds. About 45 (3%) were called active.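 The calls were made as follows: active = half-maximal dose of signal decrease from fit no higher than ten times the top valid tested dose; inconclusive = fit invalid, or curve flat with 30 to 70% inhibition; inactive = the rest.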 Only a sample is shown. Results with a measured potency or affinity are listed apart.
# Molecular target: Lysine-specific demethylase 4A (Homo sapiens) (UniProt O75164)
# Assay: inhibition of JMJD2A H3K9me3 demethylation – biochemical, DELFIA europium, cherry-picked samples, selectivity assay for GASC-1 inhibitor project, dose response (AID 488840);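 also: europium signal reports the dimethyl H3K9 product detected by antibody so inhibitors lower it; 0% = median of neutral control wells and -100% = median of positive control wells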
# Conditions: GST-JMJD2A(1-420) H3K9me3 demethylation; series mostly up to 6 µM; activity change, negative = inhibition: at the top concentration
# Sequence of Lysine-specific demethylase 4A (Homo sapiens) (O75164 whole entry, looked up): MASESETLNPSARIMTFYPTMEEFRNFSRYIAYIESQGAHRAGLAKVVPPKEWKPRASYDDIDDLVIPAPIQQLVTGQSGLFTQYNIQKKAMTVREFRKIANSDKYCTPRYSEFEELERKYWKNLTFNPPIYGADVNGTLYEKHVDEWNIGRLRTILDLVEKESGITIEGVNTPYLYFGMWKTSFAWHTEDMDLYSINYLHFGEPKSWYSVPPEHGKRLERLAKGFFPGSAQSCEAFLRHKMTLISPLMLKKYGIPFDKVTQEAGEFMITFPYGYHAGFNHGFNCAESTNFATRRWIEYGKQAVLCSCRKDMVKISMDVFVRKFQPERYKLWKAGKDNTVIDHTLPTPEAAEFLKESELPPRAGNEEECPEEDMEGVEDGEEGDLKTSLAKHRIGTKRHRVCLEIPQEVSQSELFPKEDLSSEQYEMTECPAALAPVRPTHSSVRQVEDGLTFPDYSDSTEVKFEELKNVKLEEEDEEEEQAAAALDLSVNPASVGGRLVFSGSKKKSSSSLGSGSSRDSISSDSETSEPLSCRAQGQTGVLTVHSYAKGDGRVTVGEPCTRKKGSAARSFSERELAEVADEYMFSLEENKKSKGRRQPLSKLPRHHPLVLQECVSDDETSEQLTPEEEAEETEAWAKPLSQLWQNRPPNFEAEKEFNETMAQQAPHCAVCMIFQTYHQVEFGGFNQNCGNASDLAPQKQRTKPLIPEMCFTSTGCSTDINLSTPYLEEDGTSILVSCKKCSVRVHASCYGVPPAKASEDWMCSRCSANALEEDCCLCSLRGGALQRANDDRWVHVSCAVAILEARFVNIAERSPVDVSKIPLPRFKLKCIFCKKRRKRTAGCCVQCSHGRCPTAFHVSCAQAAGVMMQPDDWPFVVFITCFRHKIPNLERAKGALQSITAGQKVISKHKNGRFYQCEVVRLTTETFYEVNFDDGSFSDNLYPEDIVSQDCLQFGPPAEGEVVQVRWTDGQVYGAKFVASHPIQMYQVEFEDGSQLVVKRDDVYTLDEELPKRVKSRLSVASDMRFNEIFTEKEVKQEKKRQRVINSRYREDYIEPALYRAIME
row,Compound,"activity change, negative = inhibition"
1,COc1cc2c(cc1OC)C(COc1ccc(F)cc1)NCC2 (centres undefined),-1.68% (inactive)
2,CC(C)CN(C(=O)c1ccc(N2CCCC2=O)cc1)c1c(N)n(Cc2ccccc2)c(=O)[nH]c1=O,8.41% (inactive)
3,OC(COc1ccc2ccccc2c1Br)Cn1cnc(-c2ccccc2)c1 (centres undefined),-1.19% (inactive)
4,COc1ccc2cc3cc(C(=O)N4CCN(C5CCCCC5)CC4)oc3nc2c1,0.0255% (inactive)
5,C[C@@H]1CN([C@H](C)CO)C(=O)c2cccc(NS(=O)(=O)c3ccccc3)c2O[C@H]1CN(C)C,5% (inactive)
6,COC(=O)c1cc(C#N)c(OC)nc1C,5.1% (inactive)
7,CSc1ccc(-c2nc(CSCC(=O)N3CCOCC3)c(C)o2)cc1,4.78% (inactive)
8,Cc1ccc(/C=N\NC(=O)c2cc([N+](=O)[O-])cc([N+](=O)[O-])c2)o1,-2.67% (inactive)
9,O=C(N/N=C/c1cc([N+](=O)[O-])cc([N+](=O)[O-])c1O)/C(=C\c1cccs1)NC(=O)c1ccccc1,1.28% (inactive)
10,COc1cc(C#N)c(N=C(SCC#N)N2CCOCC2)cc1OC,-3.54% (inactive)
11,Cc1ccc(NC(=O)C(=O)NCCN2CCN(C(=O)C(c3ccccc3)c3ccccc3)CC2)cc1,5.03% (inactive)
12,COc1ccc(CCN2C(=O)CC(NNC(=O)c3ccccc3Br)C2=O)cc1 (centres undefined),5.48% (inactive)
13,CNC(=O)/C(C#N)=C/c1c(N(Cc2ccccc2)Cc2ccccc2)nc2ccccn2c1=O,-3.91% (inactive)
14,O=C(CSc1nnc(CNC(=O)c2ccccc2F)o1)NCCc1ccccc1,3.34% (inactive)
15,COc1ccc(NC(=O)C2OC3OC(C)(C)OC3C3OC(C)(C)OC23)cc1 (centres undefined),3.01% (inactive)
16,C=CCOc1ccc(C(=O)NC2CCCCC2)cc1,-3.43% (inactive)
17,Cc1cc(=O)[nH]c(CN2CCOCC2)n1,0.421% (inactive)
18,COc1ccc(N2CCN(C(=O)c3nn(C)c4c3CS(=O)(=O)c3ccccc3-4)CC2)cc1,1.99% (inactive)
19,O=c1cc(NC2CCCCCC2)[nH]c(=O)[nH]1,-9.15% (inactive)
20,CCCc1nn2c(=O)cc(CSCC(=O)Nc3ccccc3)nc2s1,-2.93% (inactive)
21,Cc1nnsc1C(=O)NNS(=O)(=O)c1ccccc1,0.407% (inactive)
22,CCC(=O)N1CCc2cc(S(=O)(=O)CCC(=O)Nc3cccc(F)c3)ccc21,3.52% (inactive)

row,Compound,"activity change, negative = inhibition"
1,C#CCOCCOCCOCCNc1nc(N2CCOCC2)nc(N2CCN(C(=O)[C@H](Cc3cc4ccccc4[nH]3)n3cc([C@@H](N)CC(C)C)nn3)CC2)n1,-4.26% (inactive)
2,COc1ccc(NC(=S)N2CCC(C(=O)N3CCCCCC3)CC2)cc1,0.103% (inactive)
3,CC(=O)Nc1ccc(NC(=O)C2CCN(C(=O)c3cccs3)CC2)cc1,-8.37% (inactive)
4,CCC(CC)NC(=O)CSc1nnc(-c2ccc(OC)cc2)n1C(C)C,-3.51% (inactive)
5,Cc1ccc(CNC(=O)CCC2CCCN(Cc3ccc4cccc(F)c4n3)C2)o1 (centres undefined),1.48% (inactive)
6,COc1ccc(/C=N/Nc2cc(=O)n(C)c(=O)n2C)cc1OC,-8.8% (inactive)
7,CC1=NN(C(=O)Cc2ccccc2)C(O)(c2cccnc2)C1 (centres undefined),2.71% (inactive)
8,C#CCOCCOCCOCCNc1nc(N2CCN(C(=O)[C@H](CCCCN)n3cc(CN)nn3)CC2)nc(N2CCN(C(=O)[C@H](CCC(=O)O)n3cc([C@@H](N)CCSC)nn3)CC2)n1,1.72% (inactive)
9,CCN(CC)C(=O)[C@H]1CC(CC(=O)NC/C=C(\C)CCC=C(C)C)C(=O)N2CCc3c([nH]c4ccccc34)[C@]12C (some centres undefined),7.5% (inactive)
10,Cc1ccc(/C(N)=N/OC(=O)CCC2CCCCC2)cc1,0.447% (inactive)
11,O=c1cc(N2CCc3ccccc32)[nH]c(=O)n1-c1ccccc1,4.98% (inactive)
12,CCc1ncc(C)[nH]1,-14.1% (inactive)
13,Cc1noc(C)c1COc1ccc(C(=O)NCC2CCCO2)cc1 (centres undefined),-4.92% (inactive)
14,O=c1cc(-c2ccc(O)c(O)c2)oc2c(C3O[C@H](CO)[C@@H](O)[C@H](O)[C@H]3O)c(O)cc(O)c12 (some centres undefined),-24% (inactive)
15,CCC(C)NC(=S)N1CCN(C)CC1 (centres undefined),1.71% (inactive)
16,COc1cccc(NC(=O)N2CCN(c3cccc(C)c3)C(C)C2)c1 (centres undefined),0.171% (inactive)
17,COC(=O)[C@]1(Cc2ccccc2)N[C@H](CN(C)C(=O)Nc2ccccc2)[C@@H]2C(=O)N(C)C(=O)[C@@H]21,6.68% (inactive)
18,O=C(NCc1nnc(SCC(=O)N2CCCC2)o1)c1ccccc1F,-1.83% (inactive)
19,CCC(=O)Nc1ccccc1Nc1cc(C#N)c(C#N)cc1[N+](=O)[O-],-1.89% (inactive)
20,O=[N+]([O-])c1ccccc1N/N=C\c1ccccc1Cl,-1.83% (inactive)
21,Cc1ccc(Nc2nnc(SCC(=O)N(C)C3CCS(=O)(=O)C3)s2)cc1 (centres undefined),3.34% (inactive)
22,CCO[C@@H]1OC(C(=O)NC2CC2)=C[C@H](c2c[nH]c3ccccc23)[C@H]1CCCO,-1.12% (inactive)

row,Compound,"activity change, negative = inhibition"
1,Cc1occc1-c1nnc(SCC(=O)c2cc3ccccc3oc2=O)o1,2.21% (inactive)
2,O=C(NCCCn1ccnc1)c1cc2c(ccc3ccccc32)o1,4.32% (inactive)
3,COc1ccccc1NC(=O)COC(=O)/C=C/c1cccs1,4.06% (inactive)
4,COc1ccccc1NC(=O)c1cccs1,-1.95% (inactive)
5,Cc1ccc(C(=O)NCCCCNC(=O)c2ccc(C)o2)o1,-5.72% (inactive)
6,COC(=O)C1=C(C)OC(N)=C(C#N)C1c1cc2cccc(C)c2nc1Cl (centres undefined),3.92% (inactive)
7,CC(C)=CC(=O)O[C@@H]1Cc2c(ccc3ccc(=O)oc23)OC1(C)C,-0.336% (inactive)
8,c1ccc2c(c1)ccc1nnc(-c3ccc4c(c3)OCO4)n12,3.37% (inactive)
9,CS(=O)(=O)N(CC(=O)N1CCCCCC1)c1ccccc1,-5.65% (inactive)
10,C[C@H](CO)N1C[C@H](C)[C@@H](CN(C)Cc2ccncc2)Oc2c(NC(=O)Cc3ccccc3)cccc2C1=O,5.08% (inactive)
11,O=C(Nc1cccnc1)c1ccc2c(c1)C(=O)N(Cc1cccnc1)C2=O,-1.63% (inactive)
12,CCOC(=O)CSc1nc2sc(C)c(C)c2c(=O)[nH]1,-5.03% (inactive)
13,Cc1ccc(Nc2c(-c3ccccn3)nc3cc(C)ccn23)cc1,-3.14% (inactive)
14,c1ccc(-c2nc(-c3ccco3)cs2)nc1,1.76% (inactive)
15,Cn1c(=O)c(-c2ccccc2)nn2c3ccccc3nc12,-0.768% (inactive)
16,Clc1ccccc1Cn1nnc2c(NCCN3CCOCC3)ncnc21,-12% (inactive)
17,Cc1ccc(NC(=O)c2cccc3c2C(=O)N(C2CCCCC2)C3)c(C)c1,-3.71% (inactive)
18,Cc1ccc(S(=O)(=O)Nc2ccc3c(c2)C(=O)N([C@H](C)CO)C[C@H](C)[C@@H](CN(C)Cc2ccc(-c4ccccc4)cc2)O3)cc1,20.7% (inactive)
19,Cc1nn(C)c(N)c1C(O)(c1nccn1C)C(F)(F)F (centres undefined),7.95% (inactive)
20,O=C(NCC(c1ccco1)N1CCCCC1)c1ccc(OCc2ccccc2)cc1 (centres undefined),-0.883% (inactive)
